This is a sample that favours compounds with a hit; in the whole collection about 1.5% have one here.
Eya2 inh: Eya2 (human) phosphatase inhibition. O00167. recombinant Eya2, OMFP fluorescence dephosphorylation (OMFP is methylfluorescein phosphate). 330,000 compounds, 0.006% hits. Potency, µM (top dose mostly 76.9 µM), inactives show at the highest dose activity, negative = inhibition, actives largely listed as inhibitors; further: potency means the concentration at half of the fitted maximal effect
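Eya2 (0.2 uM) preincubated 10 min at ambient with compound, then OMFP substrate added at 50 uM; 10 min reaction in 50 mM HEPES pH 7.5, 50 mM NaCl, 5 uM MgCl2, 0.05% BSA, 1 mM DTT. Fluorescence read at Ex 485/Em 525 nm.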
Six1-Eya2 blk: Six1/Eya2 interaction inhibition; Q15475+O00167; AlphaScreen GST-Six1/His-Eya2 binding, biochemical; hits give low values; activity change, % (test concentration not listed); 360,000 compounds, 0.56% hits; AID 651725; in the data active means activity change below about -65%; inconclusive means mostly about -30% to -63%
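AlphaScreen luminescence read after one hour at 37 °C in darkness. Pin-transferred compounds met GST-Six1 and His-Eya2 protein (5X stock 250 nM/500 nM) plus glutathione donor and Ni-chelate acceptor beads (5X, 50 ug/mL).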
GALK inh: blocks human galactokinase activity; 270,000 compounds, 0.007% hits; Potency, µM (series often up to 57.5 µM), inactives show at the top dose activity change, negative = inhibition, usual class: inhibitors; AID 1868; Purified GALK, Kinase-Glo residual ATP luminescence; P51570; further: potency means the concentration at half of the fitted maximal effect
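Luminescence from leftover ATP (Ultra-Glo luciferase/luciferin) served as read-out after a 1 h room-temperature reaction of 5 nM GALK with 35 uM ATP and 100 uM galactose.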
TrxR1 substrate: is turned over as a substrate by rat TrxR1 | O89049 | purified TrxR1 substrate turnover, NADPH consumption readout | Potency, µM (doses to about 114 µM), inactives show at the highest dose activity change, negative = substrate turnover | 390,000 compounds, 0.01% hits | AID 588456; further: potency means the concentration at half of the fitted maximal effect; nearly all actives have a fitted effect of over 50% in size
Target sequence (O89049 whole entry, looked up): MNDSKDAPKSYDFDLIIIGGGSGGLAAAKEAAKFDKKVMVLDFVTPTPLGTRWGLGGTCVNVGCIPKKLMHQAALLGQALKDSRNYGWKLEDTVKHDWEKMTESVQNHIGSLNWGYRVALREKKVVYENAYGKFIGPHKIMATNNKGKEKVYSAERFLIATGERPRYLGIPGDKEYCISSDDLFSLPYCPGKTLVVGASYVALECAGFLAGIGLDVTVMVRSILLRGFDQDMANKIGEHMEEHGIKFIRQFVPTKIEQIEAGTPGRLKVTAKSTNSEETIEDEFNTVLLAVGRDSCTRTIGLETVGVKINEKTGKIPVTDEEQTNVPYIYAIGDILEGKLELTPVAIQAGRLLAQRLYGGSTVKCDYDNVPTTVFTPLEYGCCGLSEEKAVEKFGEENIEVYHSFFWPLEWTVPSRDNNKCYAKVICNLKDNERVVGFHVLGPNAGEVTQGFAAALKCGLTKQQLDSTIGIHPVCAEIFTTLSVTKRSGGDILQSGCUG
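Rat TrxR1, dispensed at 90 nM, was prereduced with 400 uM NADPH (final) for 5 min at ~22 deg C, then incubated with compound 15 min before 400 uM selenite. A first-read NADPH fluorescence drop versus no-compound background flagged substrates.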
CtBP-E1A inh: inhibitors of CtBP/E1A interaction | activity change, % (no concentration beside the values) | AlphaScreen GST-E1A/His-CtBP binding, 1536-well; hits give low values | 340,000 compounds, 0.49% hits; in the data active means activity change below about -65%; inconclusive means mostly about -30% to -63%
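Steps: dispense buffer (Tris pH 8.0, NaCl 300 mM, TCEP 1 mM, BSA, Tween 20); add 5X protein mix (GST-E1A, His-CtBP, 125 nM each); pin 23 nL compound; 2 h at 37 °C, dark; add 5X beads (50 ug/mL); 1 h; read.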
rTrxR1 inhibitor: inhibitors of rat thioredoxin reductase 1; O89049; recombinant rTrxR1, NADPH fluorescence consumption, selenite substrate; Potency, µM (series often up to 114 µM), for inactives: at the highest dose activity change, negative = inhibition, most hits filed as inhibitors; 390,000 compounds, 1% hits; further: potency means the concentration at half of the fitted maximal effect; nearly all actives have a fitted effect of over 65% in size
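Rat TrxR1 (90 nM in the dispensed reagent) was pre-reduced with 400 uM NADPH for 5 min at room temperature, then incubated with compound for 15 min. After 400 uM selenite was added, NADPH fluorescence (Ex 340/Em 450 nm) was followed for 8 min.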
* hit, by the source's call; ? = inconclusive; · = no result shown; ! = not confirmed by another sample; [ ] = dose if it differs, or a comment. Unless noted, the call rests on the fitted dose curve; in most records, active means well fitted curve in the direction sought with a large enough effect; inconclusive means small, poorly fitted or top-dose-only effect, or another doubt; inactive means no such curve, though single readings can be large; an effect the other way counts as inactive or inconclusive. On the % scale 0 is the no-effect control and ±100 the full control effect.

SMILES	Eya2 inh	Six1-Eya2 blk	GALK inh	TrxR1 substrate	CtBP-E1A inh	rTrxR1 inhibitor
COc1cc(C=c2c3ccccc3n3c2cc(-c2ccccc2)[n+]3C)cc(OC)c1OC	·	?	·	-10%	4	50µM*
COc1cccc(/C=N/Nc2nn3cnnc3c3ccccc23)c1O	12%	-87*	1%	14%[57.1 µM]	-91*	6%[57.1 µM]
Nc1c(Cl)ncnc1N/N=C/c1ccc2ccccc2n1	1%	-80*	1%	-23%	-80*	-32%
CC1=Nc2ccccc2/C1=C/c1sc(=S)n(-c2cccc(C(=O)O)c2)c1O	?	?	-2%	-8%	-67*	0%[57.1 µM]
CC(c1ccc(N(C)C)cc1)c1ccnc2ccccc12 (stereo not given)	·	·	·	5%	·	24%
Cc1cc(/C=N/NC(=O)C(O)(c2ccccc2)c2ccccc2)c(C)n1-c1cccc(C(=O)O)c1	4%	-18	-5%	1%	·	?
CN(C)c1ccccc1-c1cc(NC=O)c2ncc(-c3cccc(C(F)(F)F)c3)n2c1	·	?	·	·	-72*	·
O=C(Oc1cccc(C(=S)N2CCOCC2)c1)c1ccc([N+](=O)[O-])cc1[N+](=O)[O-]	-4%	-69*	8%	2%[57.1 µM]	5	-3%[57.1 µM]
COc1ccc(Nc2cc(C(=O)NCCCN(C)Cc3ccccc3)c3ccccc3n2)cc1OC	·	·	·	-1%[57.1 µM]	·	12%[57.1 µM]
O=C(CCN1CCCCC1)c1ccc2c(c1)OCCO2	18%	-14	2%	21%	-11	0.32µM*
O=C(CN1CC(=O)Oc2ccccc21)OCC(=O)c1ccc(F)cc1	9%	-75*	11%	7%[57.1 µM]	?	-83%
O=[N+]([O-])c1ccc2c(c1)C=C/C2=C/c1ccccc1	·	·	·	-2%	·	?
Cc1cc(Br)cc(/C=N/NC(=O)c2ccc3c(c2)OCO3)c1O	3%	0	4%	-5%	·	20%
O=C(NNC(=O)c1ccccc1Cl)c1cccs1	-6%	1	-3%	3%[57.1 µM]	0	5%[57.1 µM]
CCOC(=O)c1cc(=O)n2nc(-c3ccccc3F)nc2s1	1%	0	-5%	1%[57.1 µM]	-1	11µM*
CCCc1cnc2c(c1SCC(=O)Nc1ccc(C)c(Cl)c1)c(=O)n(C)c(=O)n2C	·	·	·	4%[57.1 µM]	·	24%[57.1 µM]
CCOc1ccc(N=Nc2ccc(O)c3ncccc23)cc1	1%	-13	·	-9%	?	-1%
COc1ccc(-n2nc([N+](=O)[O-])c(=NCCC3=CCCCC3)n2O)cc1	2%	-70*	-3%	-10%	?	12%[57.1 µM]
COc1cccc(CCc2nnc(CCC(=O)N3CCN(Cc4ccccn4)CC3)o2)c1	5%	-15	-1%	6%	0	32µM*
CCCS(=O)(=O)c1c(S(=O)(=O)CCC)c2c(N)cccn2c1C(=O)OC	1%	3	5%	-4%	-11	7.9µM*
CCN(CC)CCNC(=O)c1cc2cc3ccc(OC)cc3nc2o1	-3%	14	2%	736%	-12	133%
COc1ccc(CCn2c(=O)c3cccnc3n(CC(=O)Nc3c(C)cccc3C)c2=O)cc1OC	·	·	·	-9%	·	-6%
O=C(N/N=C/c1ccc(O)cc1O)c1ccc(NC(=O)C2CCCCC2)cc1	-7%	-72*	-4%	-6%	-90*	-4%
Cn1cccc1/C=C1\SC(=S)N(NC(=O)c2ccccc2Cl)C1=O	-13%	-72*	-5%	3%[57.1 µM]	?	6%[57.1 µM]
CCOC(=O)CSC1=NC(=O)/C(=C/c2ccc(OC)cc2)S1	1%	-2	1%	-13%	10	16µM*
SMILES	Eya2 inh	Six1-Eya2 blk	GALK inh	TrxR1 substrate	CtBP-E1A inh	rTrxR1 inhibitor
CCOC(=O)CN(C(=O)CSc1nnc2c(n1)[nH]c1ccc(F)cc12)c1ccccc1	-12%	-66*	2%	-11%	-70*	-3%
COc1ccc(N2CCN(Cc3cc4c(cc3O)CCC4)CC2)cc1	14%	?	-2%	15%	-65*	17%
CCC(Sc1nc2ncccc2o1)C(=O)Nc1cccc(C)c1 (stereo not given)	·	·	·	4%[57.1 µM]	·	7%[57.1 µM]
NC(=S)NN=Cc1cc(-c2cccc(N)c2)ccn1	·	-88*	·	·	-81*	·
Cc1[nH]c2ccccc2c1/C=C/c1ccnc2ccccc12	·	·	·	-1%	·	-19%
Cc1nnsc1C(=O)N/N=C/c1ccc2ccccc2c1O	6%	-87*	1%	-4%	-71*	5%
Nn1cnnc1N/N=C/c1cc(Br)cc(Br)c1O	7%	-92*	0%	-14%	-91*	-11%
CCOC(=O)N1CCN([N+]([O-])=NOc2cc(O/N=[N+](\[O-])N(CC)CC)c([N+](=O)[O-])cc2[N+](=O)[O-])CC1	·	·	·	-13%	·	13µM*
CCN(CC)C(=O)c1ccc(S(=O)(=O)Cc2ccc(C)cc2)c([N+](=O)[O-])c1	1%	?	8%	11%	-15	32µM*
COc1ccc(CNC(=O)c2cc(C)nc3c2c(C)nn3-c2cccc(Cl)c2C)cc1	·	·	·	42%	·	44%
COC(=O)N/N=C/c1ccc([N+](=O)[O-])o1	2%	-3	-4%	-9%	-23	?
CCn1nc(C)cc1-c1nnc(SCC(=O)Nc2ccccc2)n1CCCOC	25%	2	·	-9%[57.1 µM]	-4	12%[57.1 µM]
CCNC(=O)N1C(CC(=O)OCC)C(=O)NC2CCCCC21 (stereo not given)	0%	6	-1%	3%[57.1 µM]	11	4%[57.1 µM]
O=C(CCCCCNC(=O)c1ccccc1)N/N=C/c1ccc(O)cc1O	-5%	-28	1%	3%[57.1 µM]	?	0%[57.1 µM]
C/C(=N/NS(=O)(=O)c1ccc(Cl)cc1)c1ccncc1	-6%	10	4%	2%	0	25µM*
O=C(NCCc1ccc(Cl)cc1)c1ccc(CS(=O)Cc2cccc(Cl)c2)o1 (stereo not given)	·	·	·	-3%	·	0%
COc1cccc(/C=N/NC(=O)C(C)n2nc(C)c([N+](=O)[O-])c2C)c1O (stereo not given)	-6%	-89*	2%	-4%	-66*	0%
Oc1c(C(c2ccccn2)N2CCC(Cc3ccccc3)CC2)cc(Cl)c2cccnc12 (stereo not given)	16%	-88*	0%	0%[57.1 µM]	-68*	11%[57.1 µM]
COC(=O)c1ccc(OC(=O)c2cccs2)cc1	-17%	-68*	1%	10%[57.1 µM]	4	6%[57.1 µM]
CC1CCc2c(sc3nnn(CC(=O)Nc4c(C(C)C)cccc4C(C)C)c(=O)c23)C1 (stereo not given)	·	·	·	-2%	·	20%
Cc1ccc2scc(N3CCCCC3C)c(=O)c2c1 (stereo not given)	·	·	·	0%[57.1 µM]	·	19%[57.1 µM]
CNC(=O)C1CCC(Cn2c(=O)c3sccc3n(CC(=O)NCc3ccc(C)cc3)c2=O)CC1 (stereo not given)	·	·	·	4%[57.1 µM]	·	7%[57.1 µM]
